From PubChem BioAssay (NCATS)
Inconclusive results are not listed. Entries that show only a call come without a potency. The source made the active and inactive calls. Calls follow the shape of the dose curve; as a rule, active = well fitted cell-killing curve with a large enough effect; inconclusive = small, poorly fitted or top-dose-only effect, or effect the other way; inactive = flat fitted curve, though single readings scatter.

Assay: S16 Schwann cell viability assay (CellTiter-Glo assay) (AID 624031);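 also: native untransfected S16 rat Schwann cells; nearly all actives have a fitted effect of over 70% in size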
Conditions: S16 rat Schwann cells viability, 24 h; series mostly up to 57.5 µM
Summary of the method: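 Rat S16 Schwann cells without reporter constructs received compound or DMSO for 24 h at 37 °C under 5% CO2. Cellular ATP was then quantified by CellTiter-Glo luminescence, with vehicle wells defined as 0% activity and cell-free wells as reference.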

| SMILES | Potency |
| --- | --- |
| CCC1C(C)=NN=C(c2ccc(OC)c(OC)c2)c2cc(OC)c(OC)cc21 (configuration not stated) | inactive |
| S=C(S)N1CCNCC1 | inactive |
| CCN(CC)C(=O)/C(Cl)=C(\C)OP(=O)(OC)OC | inactive |
| COCC(C)N(C(=O)CCl)c1c(C)csc1C (configuration not stated) | inactive |
| CCC1(c2ccccc2)C(=O)NC(=O)N(C)C1=O (configuration not stated) | inactive |
| COC1=CC=C2[C@H]3Cc4ccc(OC)c5c4[C@@]2(CCN3C)[C@H]1O5 | inactive |
| CN1CCCC(=C(c2cccs2)c2cccs2)C1 | inactive |
| CC(C)(O)C1C2OC(=O)C1C1(O)CC3OC34C(=O)OC2C14C (configuration not stated) | inactive |
| CCC1(c2ccccc2)C(=O)NC(=O)NC1=O | inactive |
| CCOc1ccc2c3c1O[C@H]1[C@@H](O)C=C[C@H]4[C@@H](C2)N(C)CC[C@@]341 | inactive |
| N#CC1(N2CCCCC2)CCCCC1 | inactive |
| Cn1sc(Cl)cc1=O | inactive |
| C#CC(C)(O)CC (configuration not stated) | inactive |
| CCCC(C)C1(CC)C(=O)NC(=O)NC1=O (configuration not stated) | inactive |
| Clc1ccc(Cl)cc1 | inactive |
| CC(=O)OO | inactive |
| [N-]=[N+]=CC(=O)OCC(N)C(=O)O (configuration not stated) | inactive |
